Test results as given in the supplement of paper PMC11624193, “Coupling cellular drug-target engagement to downstream pharmacology with CeTEAM” (Nature Communications, 2024).
Where a name gives a salt, the structure may show the parent alone. A number with no mark means an inactive call.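 How the source made its calls: active = log2 fold change beyond 2 SD from the library mean after excluding viability outliers; inactive = within 2 SD.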

Target: PARP1 L713F-nLuc biosensor (HCT116) (UniProt P09874)
Sequence (P09874 whole entry L713F, looked up): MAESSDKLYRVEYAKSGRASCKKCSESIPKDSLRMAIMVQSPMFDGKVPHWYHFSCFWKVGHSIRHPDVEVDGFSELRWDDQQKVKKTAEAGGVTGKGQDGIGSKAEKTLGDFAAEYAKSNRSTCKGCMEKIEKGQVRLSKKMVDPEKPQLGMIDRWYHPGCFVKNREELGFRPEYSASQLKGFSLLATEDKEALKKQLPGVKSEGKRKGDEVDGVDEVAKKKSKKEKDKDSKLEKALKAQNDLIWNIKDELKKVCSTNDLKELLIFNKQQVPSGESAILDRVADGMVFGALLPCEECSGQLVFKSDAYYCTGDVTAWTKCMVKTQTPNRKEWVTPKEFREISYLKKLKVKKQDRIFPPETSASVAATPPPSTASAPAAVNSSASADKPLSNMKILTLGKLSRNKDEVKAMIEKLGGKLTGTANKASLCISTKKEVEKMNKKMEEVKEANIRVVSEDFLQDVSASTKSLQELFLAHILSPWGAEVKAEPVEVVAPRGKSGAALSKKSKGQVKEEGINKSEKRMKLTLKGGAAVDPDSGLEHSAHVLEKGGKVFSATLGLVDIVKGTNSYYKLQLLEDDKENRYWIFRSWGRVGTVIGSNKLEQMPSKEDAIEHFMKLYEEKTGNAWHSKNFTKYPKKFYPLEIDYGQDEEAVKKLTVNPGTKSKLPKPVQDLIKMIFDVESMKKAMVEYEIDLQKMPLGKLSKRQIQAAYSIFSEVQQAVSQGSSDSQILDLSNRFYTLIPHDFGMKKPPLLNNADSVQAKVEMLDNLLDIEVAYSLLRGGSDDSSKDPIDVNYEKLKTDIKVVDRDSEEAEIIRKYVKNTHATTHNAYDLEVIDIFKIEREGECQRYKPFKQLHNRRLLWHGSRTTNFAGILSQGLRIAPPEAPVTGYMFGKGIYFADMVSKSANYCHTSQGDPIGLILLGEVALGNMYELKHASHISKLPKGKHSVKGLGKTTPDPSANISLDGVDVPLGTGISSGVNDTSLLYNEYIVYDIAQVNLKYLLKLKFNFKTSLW
Assay: PARP1 L713F-nLuc/akaLuc ratio relative to DMSO control (biosensor stabilization) (fold change); higher = more PARP1 biosensor stabilization (target engagement / stabilizer), active = hit call of the paper
Settings: 24 h
[1] = stock concentration (mM; final µM = stock mM x 1): 10
[2] = stock concentration (mM; final µM = stock mM x 1): 2

Row | Compound | PARP1 L713F-nLuc/akaLuc ratio [1] | PARP1 L713F-nLuc/akaLuc ratio [2]
1 | COc1ccc(/C=C/C(=O)NO)c(-c2ccc(-c3ccccc3)cc2)c1 | 0.65 | 
2 | NC(=O)c1cccc2cn(-c3ccc([C@@H]4CCCNC4)cc3)nc12 [Niraparib (R-enantiomer)] | 8.24 (active) | 
3 | CC[C@@H]1CN(C(=O)NCC(F)(F)F)C[C@@H]1c1cnc2cnc3[nH]ccc3n12 [Upadacitinib] | 1.32 | 
4 | CCCc1cc(C)[nH]c(=O)c1CNC(=O)c1cc(-c2ccnc(N3CCN(C)CC3)c2)cc2c1cnn2C(C)C | 2.54 | 
5 | COc1cc2ncnc(Nc3ccc(NC(=O)c4ccccc4)cc3)c2cc1OC [Aurora kinase inhibitor-2] | 1.35 | 
6 | O=C(O)c1ccccc1Nc1cccc(C(F)(F)F)c1 [Flufenamic acid] | 1.23 | 
7 | N#Cc1ccc(COC[C@H]2O[C@@H](n3c(NCc4ccc(Cl)c(Cl)c4)nc4c(N)ncnc43)[C@H](O)[C@@H]2O)cc1 | 0.717 | 
8 | CCNC(=O)C#Cc1ccc2c(C(=Nc3ccc(CN(C)C)cc3)c3ccccc3)c(O)[nH]c2c1 | 0.604 | 
9 | Cc1c(Cn2c(C)nc3c(C(=O)O)cc(N4CCOCC4)cc32)cccc1C(F)(F)F | 1.38 | 
10 | CN1CCN(c2ccc3nc(-c4c(N)c5c(F)cccc5[nH]c4=O)[nH]c3c2)CC1 [Dovitinib (TKI258) Lactate] | 0.754 | 
11 | O=c1c(O)c(-c2ccc(O)c(O)c2)oc2cc(O)ccc12 [Fisetin] | 0.701 | 
12 | C[C@@H]1CC[C@@]2(OC1)O[C@H]1C[C@H]3[C@@H]4CC=C5C[C@@H](O[C@@H]6O[C@H](CO)[C@@H](O[C@@H]7O[C@@H](C)[C@H](O[C@@H]8O[C@@H](C)[C@H](O)[C@@H](O)[C@H]8O)[C@@H](O)[C@H]7O)[C@H](O)[C@H]6O[C@@H]6O[C@@H](C)[C@H](O)[C@@H](O)[C@H]6O)CC[C@]5(C)[C@H]4CC[C@]3(C)[C@@]1(O)[C@@H]2C [Paris saponin VII] | 1.01 | 
13 | CC1=C(CC[C@@H](C)CO[C@@H]2O[C@H](CO)[C@@H](O)[C@H](O)[C@H]2O)O[C@H]2C[C@H]3[C@@H]4CC=C5C[C@@H](O[C@@H]6O[C@H](CO)[C@@H](O[C@@H]7O[C@@H](C)[C@H](O)[C@@H](O)[C@H]7O)[C@H](O)[C@H]6O[C@@H]6O[C@@H](C)[C@H](O)[C@@H](O)[C@H]6O)CC[C@]5(C)[C@H]4CC[C@]3(C)[C@@H]12 [Pseudoprotodioscin] | 0.989 | 
14 | O=c1ncccn1[C@@H]1O[C@H](CO)[C@@H](O)[C@H]1O [Zebularine] | 0.711 | 
15 | COc1cc2c(Oc3ccc4[nH]c(C)cc4c3F)ncnc2cc1OCCCN1CCCC1 [Cediranib (AZD2171)] | 1.46 | 
16 | Cc1nn2c([nH]c(=O)c3cccnc32)c1C#N | 0.851 | 
17 | COc1ccc2cc3[n+](cc2c1OC)CCc1cc(O)c(O)cc1-3 [Demethyleneberberine] | 1.47 | 
18 | COc1ccc(C(=O)C2CCN(CC(=O)N(Cc3nc4c(c(=O)[nH]3)COCC4)CC3CC3)CC2)cc1 | 1.01 | 
19 | CC(=O)N1CCC(Nc2cc(C(=O)NC[C@H](O)CN3CCc4ccccc4C3)ncn2)CC1 | 0.707 | 
20 | N#Cc1ccc2ncnc(NCCc3ccccc3)c2c1 [Senexin A] | 1.24 | 
21 | COc1cc2c(NC3CCN(C4CCCCC4)CC3)nc(N3CCCN(C(C)C)CC3)nc2cc1OCCCN1CCCCC1 | 0.886 | 

Row | Compound | PARP1 L713F-nLuc/akaLuc ratio [1] | PARP1 L713F-nLuc/akaLuc ratio [2]
22 | N#Cc1ccc(C(c2ccc(C#N)cc2)n2cncn2)cc1 [Letrozole] | 1.4 | 
23 | O=C(O)Cn1nnc(-c2ccc(CN(CCCCOc3ccc(CN4CCCC4)cc3)CCc3ccccc3)cc2)n1 [TH1834 (dihydrochloride)] | 1.29 | 
24 | O=C1COc2c(CCNCCN(C(=O)CCNCCc3ccc(Cl)c(Cl)c3)C3CCCCC3)ccc(O)c2N1 [AZ505 (ditrifluoroacetate)] | 0.634 | 
25 | CN(C)CCCn1cc(C2=C(c3c[nH]c4ccccc34)C(=O)NC2=O)c2ccccc21 [Bisindolylmaleimide I] | 26.8 (active) | 
26 | NC(=O)c1cccc(-c2cccc(OC(=O)NC3CCCCC3)c2)c1 | 1.05 | 
27 | OC(COc1ccc(C(F)(F)F)cc1)CN(Cc1ccccc1)Cc1ccccc1 (stereo not drawn) | 1.03 | 
28 | O=C(Nc1cccc(Cl)c1)Nc1ncc(CCNc2ncnc3ccsc23)s1 [SNS-314 (mesylate)] | 1.11 | 
29 | Cc1nc(NC(=O)N2CCC[C@H]2C(N)=O)sc1-c1ccnc(C(C)(C)C(F)(F)F)c1 [Alpelisib (BYL719)] | 0.761 | 
30 | NC(=O)NO [Hydroxyurea] | 0.953 | 
31 | COC1CCN(C(=O)c2cc(Cc3n[nH]c(=O)c4ccccc34)ccc2F)CC1 | 7.52 (active) | 
32 | COc1ccc(CN2CCC(c3ccc4nc(C(=O)N5CCN(Cc6ccc(C(F)(F)F)cc6)CC5)[nH]c4c3)CC2)cn1 | 0.348 | 
33 | CC#CC(=O)N1CC[C@@H](n2c(=O)n(-c3ccc(Oc4ccccc4)cc3)c3c(N)ncnc32)C1 [ONO-4059 (GS-4059) hydrochloride] | 1.06 | 
34 | CC(C)Cn1cnc2c(N)nc3ccccc3c21 [Imiquimod] |  | 1.02
35 | CNc1nc(Nc2cn(C(C)(C)C#N)nc2C)ncc1C(F)(F)F | 0.811 | 
36 | CCN(c1cc(-c2ccc(CN3CCOCC3)cc2)cc(C(=O)NCc2c(C)cc(C)[nH]c2=O)c1C)C1CCOCC1 [Tazemetostat (EPZ-6438)] |  | 1.21
37 | O=C(O)CCCCC(CCSCc1ccccc1)SCc1ccccc1 (stereo not drawn) | 1.06 | 
38 | O=c1cc(N2CCOCC2)oc2c(-c3ccc4c(c3)OCCO4)csc12 | 0.39 | 
39 | O=C(Nc1ccnc(NC(=O)C2CC2)c1)c1c(Cl)cccc1Cl | 1.13 | 
40 | CCOC(=O)CCNc1cc(N2CCc3ccccc3CC2)nc(-c2ccccn2)n1 [GSK-J4 (hydrochloride)] | 1.45 | 
41 | CNC[C@@H](O)COc1ccc(Cl)c(-c2nc(-c3c(C)noc3C)c(C)c(N3CC4(CCN(C(=O)OC)CC4)C3)n2)c1 | 0.955 | 
42 | O=C(NN=Cc1c(O)ccc2ccccc12)c1ccncc1 | 0.653 | 

Row | Compound | PARP1 L713F-nLuc/akaLuc ratio [1] | PARP1 L713F-nLuc/akaLuc ratio [2]
43 | CC[C@H](C)[C@H](NC(=O)[C@H](CCCCN)NC(=O)[C@H](CC(C)C)NC(=O)[C@@H]1CCCN1C(=O)[C@H](CCC(=O)O)NC(=O)[C@H](Cc1ccc(O)cc1)NC(=O)[C@@H](NC(=O)[C@H](CO)NC(=O)CNC(=O)[C@H](CO)NC(=O)[C@H](CCCN=C(N)N)NC(=O)[C@H](CCCCN)NC(=O)[C@@H](NC(=O)[C@@H](N)CCCN=C(N)N)[C@@H](C)O)C(C)C)C(=O)O [Malantide] | 1.76 | 
44 | NC(=O)[C@H]1CCCc2c1[nH]c1ccc(Cl)cc21 [(S)-Selisistat] | 0.706 | 
45 | N#Cc1ccc(-c2cnc3[nH]cc(NC(=O)c4cccnc4)c3c2)cc1 | 0.668 | 
46 | Cc1cnc(Nc2ccc(OCCN3CCCC3)cc2)nc1Nc1cccc(S(=O)(=O)NC(C)(C)C)c1 [Fedratinib (hydrochloride hydrate)] | 0.551 | 
47 | O=C(CC[C@H](NC(=O)OCc1ccccc1)C(=O)O)NCCCC[C@H](NC(=O)OCc1ccccc1)C(=O)Nc1ccccc1 | 1.06 | 
48 | Cn1cc(-c2ccc(F)c(C(F)(F)F)c2)nc1C1CCN(c2ncnc3[nH]ncc23)CC1 |  | 0.945
49 | COc1cc2/c(=N/c3ccc(Br)cc3F)nc[nH]c2cc1OCC1CCN(C)CC1 [Vandetanib (ZD6474)] |  | 0.748
50 | CCC(C)n1ncn(-c2ccc(N3CCN(c4ccc(OCC5COC(Cn6cncn6)(c6ccc(Cl)cc6Cl)O5)cc4)CC3)cc2)c1=O (stereo not drawn) [Itraconazole] |  | 0.872
51 | CCc1cc(O)c(F)cc1-c1ccc2c(-c3nc4c([nH]3)CN(C3CCN(C)CC3)CC4)n[nH]c2c1 [JAK-IN-5 (hydrochloride)] |  | 0.581
52 | CNC(=O)c1ccc(-c2cnc3ncc(Cc4ccc5ncccc5c4)n3n2)cc1F |  | 0.95
53 | COCC(=O)Nc1cc(Sc2ccccc2)ccc1N=C(NC(=O)OC)NC(=O)OC [Febantel] | 1.6 | 
54 | Cc1cc(Cl)ccc1OCCCC(=O)NO [Droxinostat] | 2.78 (active) | 
55 | CC1(C)C=Cc2cc(CCn3c4ccccc4c4ccccc43)cc(C=O)c2O1 | 1.78 | 
56 | Cc1ccc(-n2nc(C(C)(C)C)cc2NC(=O)Nc2ccc(OCCN3CCOCC3)c3ccccc23)cc1 [Doramapimod (BIRB 796)] | 0.671 | 
57 | NC(=O)c1cnc2[nH]ccc2c1N[C@@H]1[C@@H]2CC3C[C@H]1C[C@@](O)(C3)C2 [Peficitinib] | 1.02 | 
58 | CC(C)Oc1ccc(-c2nn([C@@H](C)c3oc4ccc(F)cc4c(=O)c3-c3cccc(F)c3)c3ncnc(N)c23)cc1F [umbralisib (TGR-1202)] | 1.01 | 
59 | Cc1cccc(-c2nn3c(c2-c2ccnc4ccc(C(N)=O)cc24)CCC3)n1 | 0.664 | 
60 | O=C(Nc1ccc(O)c(C(=O)O)c1)c1cccc(NC(=O)c2ccco2)c1 | 1.19 | 
61 | COc1cc2ncnc(Nc3ccc(F)c(Cl)c3)c2cc1OCCCN1CCOCC1 [Gefitinib (ZD1839)] | 1.04 | 
62 | O=C(NNS(=O)(=O)c1ccccc1)c1cc(-c2ccnnc2)ccc1F | 1.16 | 
63 | Cc1nc(Nc2n[nH]c3c2CN(C(=O)N[C@H](CN(C)C)c2ccccc2)C3(C)C)c2sccc2n1 | 5.51 (active) | 
